Test results: PubChem BioAssay (EPA / NIEHS)
Results filed as inconclusive are left out. Activity calls are given as the source filed them. Rule for the calls, unless noted: active = hit-call score of the fitted dose curve at least 0.9, where 1 is the maximum; inactive = score below 0.9.

Assays:
[1] = target: Nuclear respiratory factor 1 (Homo sapiens) (UniProt Q16656); assay: ATG_NRF1_CIS: Attagene CIS-FACTORIAL HepG2 Assay for human Nuclear Respiratory Factor 1 (NRF1) Orphan Gene (AID 2282987); conditions: HepG2 NRF1 cis-element reporter, Attagene multiplex; actives raise or lower the signal
How it was run: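 Endogenous factor activity was captured via cis-element-driven reporter transcripts in HepG2 cells. Following 24 h chemical treatment, transcripts were quantified by RT-PCR and capillary electrophoresis.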

[2] = ATG_NFI_CIS: Attagene CIS-FACTORIAL HepG2 Assay for human Nuclear Factor I (NFI) (AID 2282989); conditions: HepG2 cis-regulatory reporter, NFI response element transcription; actives raise or lower the signal
How it was run: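 Cells: human liver HepG2, transiently transfected with promoter-regulated reporter transcription units. Exposure 24 h. Detection: fluorescent RT-PCR products separated by capillary electrophoresis, normalised to DMSO negative control.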

[3] = target: Myc proto-oncogene protein (Homo sapiens) (UniProt P01106); assay: ATG_Myc_CIS: Attagene CIS-FACTORIAL HepG2 Assay for human Myelocytomatosis (Myc) Proto-Oncogene Transcription Factor (AID 2282990); conditions: HepG2, Attagene cis-reporter transcription factor activity; actives raise or lower the signal
How it was run: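 After 24 h chemical treatment of HepG2 cells carrying multiplexed cis-regulated reporter constructs, reporter transcripts quantified by RT-PCR and capillary electrophoresis of fluorescent fragments. Gain or loss fitted against DMSO baseline.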

[4] = ATG_NF_kB_CIS: Attagene CIS-FACTORIAL HepG2 Assay for human Nuclear Factor Kappa B (NF-kB) (AID 2282991); conditions: HepG2 Attagene cis-factorial NF-kB reporter mRNA; actives raise or lower the signal
How it was run: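 After 24 h compound incubation, transfected HepG2 cells yield total RNA; reporter cDNA is PCR-amplified, end-labelled with 6-FAM, HpaI-digested and analysed on a genetic analyser. Endogenous factor activity, DMSO-referenced bidirectional fit.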

[5] = ATG_NRF2_ARE_CIS: Attagene CIS-FACTORIAL HepG2 Assay for human Nuclear Factor Erythroid 2 Related Factor 2 (NFR2) response to Antioxidant Response Elements (ARE) (AID 2282992); conditions: HepG2 Attagene ARE/NRF2 reporter, transcription factor activity; actives raise or lower the signal;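 for AC50: reporter mRNA level measured by RT-PCR and capillary electrophoresis fluorescence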
How it was run: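 Readout: reporter mRNA quantified by RT-PCR plus FAM-labelled primer extension, HpaI digestion and capillary electrophoresis, 24 h after dosing transfected HepG2 cells. Gain or loss of signal is fitted bidirectionally against DMSO baseline.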

[6] = ATG_Oct_MLP_CIS: Attagene CIS-FACTORIAL HepG2 Assay for human Octamer-Binding Transcription Factor (Oct) (AID 2282993); conditions: HepG2 Attagene cis-factorial Oct reporter, mRNA; actives raise or lower the signal
How it was run: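 HepG2, transient MRTU transfection, cis promoter elements; 24 h dosing; RT-PCR/CE fluorescence read-out of reporter mRNA; fit both directions vs DMSO.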

[7] = target: Cellular tumor antigen p53 (Homo sapiens) (UniProt P04637); assay: ATG_p53_CIS: Attagene CIS-FACTORIAL HepG2 Assay for human p53 Transcription Factor (AID 2282994); conditions: HepG2 p53 cis-element reporter, Attagene mRNA; actives raise or lower the signal
How it was run: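 Read-out: reporter mRNA by RT-PCR plus capillary electrophoresis with fluorescence detection. Human HepG2 liver cells carried transfected multi-reporter cis-element constructs, dosed 24 h. Gain or loss of signal fitted bidirectionally against DMSO control.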

[8] = BSK_3C_TissueFactor: BioMAP Diversity Plus: 3C Assay for Tissue Factor Biomarker Activity (AID 2282997); conditions: BioMAP 3C HUVEC, tissue factor biomarker readout; actives raise or lower the signal
How it was run: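 After a 24 h chemical exposure of primary human umbilical vein endothelial cells, Tissue Factor levels were quantified by ELISA.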

[9] = BSK_3C_uPAR: BioMAP Diversity Plus: 3C Assay for Urokinase-type plasminogen activator receptor (uPAR) Biomarker Activity (AID 2282998); conditions: BioMAP 3C HUVEC, uPAR biomarker ELISA; actives raise or lower the signal
How it was run: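 A multiplexed primary-cell system built on human umbilical vein endothelium was used, with chemical present for 24 h before reading. Cell-surface uPAR was detected by ELISA; signal change in either direction counted against DMSO.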

[10] = BSK_3C_VCAM1: BioMAP Diversity Plus: 3C Assay for Vascular cell adhesion molecule 1 (VCAM1) Biomarker Activity (AID 2282999); conditions: BioMAP 3C HUVEC, VCAM1 ELISA, cytokine-stimulated; actives raise or lower the signal
How it was run: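 Activity fitted in both directions relative to DMSO, with ELISA measurement of the surface marker on primary HUVEC (3C) at 24 h post-treatment; parallel SRB staining (0.1% SRB, TCA-fixed, 560 nm) flagged overt cytotoxicity.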

[11] = BSK_4H_Eotaxin3: BioMAP Diversity Plus: 4H Assay for Eotaxin 3 Biomarker Activity (AID 2283000); conditions: primary human endothelial cells (HUVEC); actives raise or lower the signal;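 note: CCL26 protein level quantified by ELISA in parallel with SRB cytotoxicity check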
How it was run: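 Chemicals were added to human umbilical vein endothelium cultures, and Eotaxin-3 was quantified by ELISA at 24 h. Values were derived by bidirectional fitting with DMSO serving as negative control and activity baseline.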

[12] = target: human Peroxisome Proliferator-activated Receptor alpha (PPARa), PPARA (gene 5465) (UniProt Q07869); assay: ATG_PPARa_TRANS: Attagene TRANS-FACTORIAL HepG2 Assay for human Peroxisome Proliferator-activated Receptor alpha (PPARa) (AID 2283001; active = hit-call score of the fitted dose curve at least 0.9, where 1 is the maximum)
How it was run: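 Reporter transcripts quantified by RT-PCR plus capillary electrophoresis after 24 h treatment, fitted upward relative to DMSO. Cells: human HepG2 transiently carrying multiple GAL4-UAS reporter units driven by NR-Gal4 chimeras.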

[13] = target: human Retinoic Acid Receptor beta (RARb), RARB (gene 5915) (UniProt P10826); assay: ATG_RARb_TRANS: Attagene TRANS-FACTORIAL HepG2 Assay for human Retinoic Acid Receptor beta (AID 2283004; active = hit-call score of the fitted dose curve at least 0.9, where 1 is the maximum)
How it was run: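 Transient transfection of HepG2 with multiple reporter units → chemical dosing, 24 h → total RNA isolation → RT with oligo(dT) → reporter-specific PCR, 6-FAM primer extension, HpaI digest → capillary electrophoresis. Positive direction vs DMSO control.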

[14] = target: Retinoic acid receptor alpha (Homo sapiens) (UniProt P10276); assay: ATG_RARa_TRANS: Attagene TRANS-FACTORIAL HepG2 Assay for human Retinoic Acid Receptor alpha (RARa) (AID 2283005; active = hit-call score of the fitted dose curve at least 0.9, where 1 is the maximum)
How it was run: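 Reporter transcripts, measured by RT-PCR with fluorescent labeling and capillary electrophoresis after 24 h dosing, reflect activity of an exogenous human RARa–GAL4 fusion in transiently transfected HepG2. Fitted for increase relative to DMSO.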

[15] = target: Peroxisome proliferator-activated receptor gamma (Homo sapiens) (UniProt P37231); assay: ATG_PPARg_TRANS: Attagene TRANS-FACTORIAL HepG2 Assay for human Peroxisome Proliferator-activated Receptor-gamma (PPARg) (AID 2283007; active = hit-call score of the fitted dose curve at least 0.9, where 1 is the maximum)
How it was run: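 Liver-derived HepG2 cells expressing an exogenous NR-Gal4 chimera alongside GAL4-UAS reporter genes; 24 h exposure. Fluorescence of reporter RT-PCR products, separated by capillary electrophoresis, gives mRNA induction relative to DMSO.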

[16] = target: Nuclear receptor subfamily 1 group I member 2 (Homo sapiens) (UniProt O75469); assay: ATG_PXR_TRANS: Attagene TRANS-FACTORIAL HepG2 Assay for human Pregnane X Receptor (PXR) (AID 2283008; active = hit-call score of the fitted dose curve at least 0.9, where 1 is the maximum)
How it was run: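 Trans-factorial format: exogenous NR-Gal4 fusion activity, not endogenous factor, in transfected human HepG2 liver cells. After 24 h dosing, RNA isolated, reverse-transcribed, amplified and resolved by capillary electrophoresis; induction scored versus DMSO.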

[17] = target: human Peroxisome Proliferator-activated Receptor delta (PPARd), PPARD (gene 5467) (UniProt Q03181); assay: ATG_PPARd_TRANS: Attagene TRANS-FACTORIAL HepG2 Assay for human Peroxisome Proliferator-activated Receptor delta (PPARd) (AID 2283002; active = hit-call score of the fitted dose curve at least 0.9, where 1 is the maximum)
How it was run: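 Read-out is induced reporter mRNA, quantified by RT-PCR with fluorescent labelling and capillary electrophoresis after 24 h dosing. Cells are HepG2 transiently carrying multiple GAL4-UAS reporter units driven by exogenous NR-GAL4 chimeras; DMSO serves as baseline.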

[18] = read-out: Intercellular Adhesion Molecule 1 (ICAM1), ICAM1 (gene 3383); assay: BSK_3C_ICAM1: BioMAP Diversity Plus: 3C Assay for Intercellular Adhesion Molecule 1 (ICAM1) Biomarker Activity (AID 2283003); conditions: primary human endothelial cells (HUVEC); actives raise or lower the signal
How it was run: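 Chemicals are dosed onto primary human umbilical vein endothelium (3C system). After 24 h, ICAM-1 is measured by ELISA, and responses are fitted bidirectionally relative to DMSO.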

[19] = target: human Retinoic Acid Receptor gamma (RARg), RARG (gene 5916) (UniProt P13631); assay: ATG_RARg_TRANS: Attagene TRANS-FACTORIAL HepG2 Assay for human Retinoic Acid Receptor gamma (RARg) (AID 2283009; active = hit-call score of the fitted dose curve at least 0.9, where 1 is the maximum)
How it was run: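 TRANS format measured activity of exogenous NR-GAL4 fusion (RARg) in transfected HepG2 liver cells after 24 h dosing. Induced reporter RNA was detected by RT-PCR/capillary electrophoresis fluorescence, analysed in the positive direction against DMSO.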

[20] = BSK_3C_Proliferation: Cell Proliferation Assessment in the BioMAP Diversity Plus: 3C Assay (AID 2283006); conditions: primary human endothelial cells (HUVEC);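 for AC50: potency may reflect either rise or fall in cell number versus DMSO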
How it was run: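 Cells (human umbilical vein endothelial, sub-confluent) receive test chemical; after 48 h they are fixed in 10% trichloroacetic acid, stained with 0.1% SRB and read at 560 nm. Activity is referenced to DMSO, fitting increases and decreases.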

Measured: AC50

Chain of Retinoic acid receptor alpha (Homo sapiens) (P10276 whole entry, looked up, the tested form may be a part): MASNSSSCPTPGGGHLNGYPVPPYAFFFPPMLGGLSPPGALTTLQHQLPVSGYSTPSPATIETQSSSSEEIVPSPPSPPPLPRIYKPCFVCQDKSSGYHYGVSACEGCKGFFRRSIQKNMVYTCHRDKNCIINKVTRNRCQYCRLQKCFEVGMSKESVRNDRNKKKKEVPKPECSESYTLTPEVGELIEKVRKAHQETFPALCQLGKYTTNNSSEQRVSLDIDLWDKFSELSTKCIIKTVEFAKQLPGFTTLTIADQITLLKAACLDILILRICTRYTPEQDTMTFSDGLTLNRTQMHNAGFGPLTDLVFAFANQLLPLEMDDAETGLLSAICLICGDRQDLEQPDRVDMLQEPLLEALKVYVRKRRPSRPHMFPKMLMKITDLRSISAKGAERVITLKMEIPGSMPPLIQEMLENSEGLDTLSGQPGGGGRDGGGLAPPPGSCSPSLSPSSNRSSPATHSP
Chain of human Retinoic Acid Receptor beta (RARb), RARB (gene 5915) (P10826 whole entry, looked up): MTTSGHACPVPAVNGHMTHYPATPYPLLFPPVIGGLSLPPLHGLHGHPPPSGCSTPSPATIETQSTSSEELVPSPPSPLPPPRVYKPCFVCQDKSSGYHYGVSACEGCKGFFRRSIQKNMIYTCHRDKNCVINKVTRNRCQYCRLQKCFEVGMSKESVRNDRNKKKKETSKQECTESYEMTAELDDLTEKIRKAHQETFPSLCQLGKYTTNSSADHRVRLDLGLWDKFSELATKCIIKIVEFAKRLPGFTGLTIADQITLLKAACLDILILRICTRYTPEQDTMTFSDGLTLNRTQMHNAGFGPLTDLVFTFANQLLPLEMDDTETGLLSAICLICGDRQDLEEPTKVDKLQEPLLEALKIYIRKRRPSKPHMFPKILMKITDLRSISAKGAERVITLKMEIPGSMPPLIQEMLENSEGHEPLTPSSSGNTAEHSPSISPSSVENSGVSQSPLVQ
Chain of human Peroxisome Proliferator-activated Receptor alpha (PPARa), PPARA (gene 5465) (Q07869 whole entry, looked up, the tested form may be a part): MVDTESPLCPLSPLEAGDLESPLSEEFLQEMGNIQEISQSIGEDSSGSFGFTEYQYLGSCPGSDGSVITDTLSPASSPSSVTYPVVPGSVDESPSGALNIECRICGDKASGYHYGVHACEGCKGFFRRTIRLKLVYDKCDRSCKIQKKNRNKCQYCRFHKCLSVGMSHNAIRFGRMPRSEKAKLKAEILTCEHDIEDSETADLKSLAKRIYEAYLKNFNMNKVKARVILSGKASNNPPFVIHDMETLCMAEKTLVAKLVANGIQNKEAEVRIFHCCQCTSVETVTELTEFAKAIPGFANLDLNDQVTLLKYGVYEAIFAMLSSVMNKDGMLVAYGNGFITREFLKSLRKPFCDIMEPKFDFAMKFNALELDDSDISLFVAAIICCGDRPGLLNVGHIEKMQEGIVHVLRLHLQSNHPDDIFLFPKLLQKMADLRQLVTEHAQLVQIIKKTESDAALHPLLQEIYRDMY
Chain of Nuclear respiratory factor 1 (Homo sapiens) (Q16656 whole entry, looked up): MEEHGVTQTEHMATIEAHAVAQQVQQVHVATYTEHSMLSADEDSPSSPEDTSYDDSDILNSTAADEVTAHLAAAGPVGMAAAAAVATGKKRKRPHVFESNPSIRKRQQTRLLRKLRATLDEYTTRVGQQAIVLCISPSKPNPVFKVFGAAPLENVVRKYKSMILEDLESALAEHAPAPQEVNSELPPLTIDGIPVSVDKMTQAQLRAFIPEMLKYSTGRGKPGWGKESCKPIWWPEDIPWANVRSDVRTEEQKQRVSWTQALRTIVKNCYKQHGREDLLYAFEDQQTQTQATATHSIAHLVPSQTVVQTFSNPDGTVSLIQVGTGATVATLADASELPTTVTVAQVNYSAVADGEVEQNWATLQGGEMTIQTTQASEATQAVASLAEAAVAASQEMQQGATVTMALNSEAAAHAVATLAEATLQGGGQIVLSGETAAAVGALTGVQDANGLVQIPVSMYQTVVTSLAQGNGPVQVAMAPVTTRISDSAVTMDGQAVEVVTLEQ
Chain of Myc proto-oncogene protein (Homo sapiens) (P01106 whole entry, looked up, the tested form may be a part): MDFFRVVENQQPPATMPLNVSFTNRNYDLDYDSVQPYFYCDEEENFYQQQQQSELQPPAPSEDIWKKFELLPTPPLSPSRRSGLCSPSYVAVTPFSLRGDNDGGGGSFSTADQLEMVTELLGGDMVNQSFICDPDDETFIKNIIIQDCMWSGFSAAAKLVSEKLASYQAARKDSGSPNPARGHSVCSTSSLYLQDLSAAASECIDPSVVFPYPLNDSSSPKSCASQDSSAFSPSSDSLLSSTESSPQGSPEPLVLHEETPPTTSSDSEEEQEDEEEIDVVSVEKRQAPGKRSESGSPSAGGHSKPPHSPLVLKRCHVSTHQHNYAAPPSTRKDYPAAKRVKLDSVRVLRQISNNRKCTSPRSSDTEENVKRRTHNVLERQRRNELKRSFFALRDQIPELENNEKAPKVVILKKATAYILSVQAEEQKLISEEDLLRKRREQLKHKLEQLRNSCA
Chain of Nuclear receptor subfamily 1 group I member 2 (Homo sapiens) (O75469 whole entry, looked up, the tested form may be a part): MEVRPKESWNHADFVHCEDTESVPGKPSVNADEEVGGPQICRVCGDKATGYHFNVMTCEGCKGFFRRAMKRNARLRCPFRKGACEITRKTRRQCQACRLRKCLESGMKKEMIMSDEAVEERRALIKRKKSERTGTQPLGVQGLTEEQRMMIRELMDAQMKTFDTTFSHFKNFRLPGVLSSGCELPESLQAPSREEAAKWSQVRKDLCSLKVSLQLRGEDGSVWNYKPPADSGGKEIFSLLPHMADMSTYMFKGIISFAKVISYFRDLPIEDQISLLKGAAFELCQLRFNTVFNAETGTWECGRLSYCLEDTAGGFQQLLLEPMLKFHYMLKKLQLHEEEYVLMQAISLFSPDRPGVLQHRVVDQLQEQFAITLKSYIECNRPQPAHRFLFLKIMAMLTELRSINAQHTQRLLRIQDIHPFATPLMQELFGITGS
Chain of Cellular tumor antigen p53 (Homo sapiens) (P04637 whole entry, looked up): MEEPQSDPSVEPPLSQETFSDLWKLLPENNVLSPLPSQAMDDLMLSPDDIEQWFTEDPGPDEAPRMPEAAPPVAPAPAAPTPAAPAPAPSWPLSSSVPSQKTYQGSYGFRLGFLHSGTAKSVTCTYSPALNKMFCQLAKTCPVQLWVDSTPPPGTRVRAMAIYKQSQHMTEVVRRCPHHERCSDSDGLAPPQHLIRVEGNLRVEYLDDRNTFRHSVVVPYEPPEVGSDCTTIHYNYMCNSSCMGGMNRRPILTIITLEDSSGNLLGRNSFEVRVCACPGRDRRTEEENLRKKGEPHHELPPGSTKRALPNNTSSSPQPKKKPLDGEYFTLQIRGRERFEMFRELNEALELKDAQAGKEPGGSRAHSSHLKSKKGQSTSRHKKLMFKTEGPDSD
Chain of human Peroxisome Proliferator-activated Receptor delta (PPARd), PPARD (gene 5467) (Q03181 whole entry, looked up, the tested form may be a part): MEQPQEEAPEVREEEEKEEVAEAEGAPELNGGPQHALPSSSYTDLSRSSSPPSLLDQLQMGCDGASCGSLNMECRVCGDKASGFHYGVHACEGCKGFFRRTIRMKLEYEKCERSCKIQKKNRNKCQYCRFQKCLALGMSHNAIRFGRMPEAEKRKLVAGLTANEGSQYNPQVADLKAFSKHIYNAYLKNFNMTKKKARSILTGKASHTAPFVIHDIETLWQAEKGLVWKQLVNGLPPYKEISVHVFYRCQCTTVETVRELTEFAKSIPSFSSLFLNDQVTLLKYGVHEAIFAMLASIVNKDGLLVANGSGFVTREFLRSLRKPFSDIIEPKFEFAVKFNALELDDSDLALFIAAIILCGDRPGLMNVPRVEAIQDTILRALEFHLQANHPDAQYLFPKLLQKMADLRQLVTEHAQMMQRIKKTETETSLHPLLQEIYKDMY
Chain of Peroxisome proliferator-activated receptor gamma (Homo sapiens) (P37231 whole entry, looked up, the tested form may be a part): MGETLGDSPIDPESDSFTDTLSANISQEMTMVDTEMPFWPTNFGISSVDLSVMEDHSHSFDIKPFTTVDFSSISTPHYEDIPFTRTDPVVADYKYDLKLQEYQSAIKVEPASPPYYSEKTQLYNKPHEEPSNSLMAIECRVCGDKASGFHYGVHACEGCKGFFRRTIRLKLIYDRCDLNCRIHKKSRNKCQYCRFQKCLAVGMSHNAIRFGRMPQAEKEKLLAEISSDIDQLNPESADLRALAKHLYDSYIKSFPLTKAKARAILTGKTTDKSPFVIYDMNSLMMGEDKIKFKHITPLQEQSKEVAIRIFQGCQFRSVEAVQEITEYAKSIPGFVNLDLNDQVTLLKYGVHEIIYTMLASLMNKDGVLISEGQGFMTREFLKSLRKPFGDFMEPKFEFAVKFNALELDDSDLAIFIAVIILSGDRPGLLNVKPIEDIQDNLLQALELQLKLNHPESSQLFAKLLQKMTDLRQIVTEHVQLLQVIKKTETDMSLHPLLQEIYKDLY
Chain of human Retinoic Acid Receptor gamma (RARg), RARG (gene 5916) (P13631 whole entry, looked up, the tested form may be a part): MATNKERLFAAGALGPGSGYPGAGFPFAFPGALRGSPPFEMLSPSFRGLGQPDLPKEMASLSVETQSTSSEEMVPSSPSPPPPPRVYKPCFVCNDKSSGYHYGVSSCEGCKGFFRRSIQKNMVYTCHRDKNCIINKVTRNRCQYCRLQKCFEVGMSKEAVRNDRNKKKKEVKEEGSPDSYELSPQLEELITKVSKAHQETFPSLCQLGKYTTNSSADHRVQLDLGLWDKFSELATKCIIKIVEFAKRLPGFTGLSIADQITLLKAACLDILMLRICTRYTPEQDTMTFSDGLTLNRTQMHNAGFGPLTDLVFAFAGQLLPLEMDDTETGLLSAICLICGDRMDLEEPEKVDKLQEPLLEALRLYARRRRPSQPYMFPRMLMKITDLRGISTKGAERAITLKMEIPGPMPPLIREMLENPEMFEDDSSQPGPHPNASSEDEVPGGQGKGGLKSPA

CN(C)C(=O)Nc1cccc(C(F)(F)F)c1
not listed: [17] | [18] | [19] | [20]
inactive: all other assays above

CNC(=O)ON=C(SC)C(=O)N(C)C
active: [5] 24.9 µM | [6] 18.9 µM
not listed: [13] | [14] | [16] | [18] | [19] | [20]
inactive: all other assays above

CNc1cnn(-c2cccc(C(F)(F)F)c2)c(=O)c1Cl
active: [5] 17.1 µM | [6] 13.7 µM
not listed: [12] | [20]
inactive: all other assays above

O=c1ccc(=O)[nH][nH]1
not listed: [13] | [14] | [17] | [18] | [19]
inactive: all other assays above

CCCCN(CC)c1c([N+](=O)[O-])cc(C(F)(F)F)cc1[N+](=O)[O-]
active: [5] 6.46 µM | [6] 12.7 µM | [20] 31.6 µM | [16] 14.4 µM
not listed: [17]
inactive: all other assays above

CCOP(=S)(OCC)SCCSCC
active: [5] 33.7 µM
not listed: [18] | [19]
inactive: all other assays above

COc1cc(OC)nc(Sc2cccc(Cl)c2C(=O)O)n1
not listed: [13] | [14] | [16] | [17] | [19]
inactive: all other assays above
